Test results: the supplement of paper PMC8877412
Structures can show the parent of a compound that is named as a salt. ± gives the uncertainty stated by the source.

What follows are molecules tested on NCC-PMP1-C1 (assay: cell viability relative to DMSO control; higher = less growth inhibition). Conditions: 10 µM; 72 h.
Method: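 NCC-PMP1-C1 pseudomyxoma peritonei cells were seeded in 384-well plates coated with Matrigel and MEF (1e4 cells). Viability was read after 72 h by CCK-8 and expressed as % of the DMSO control, mean ± SD of duplicates.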
Molecule COc1cc(Nc2ncc(F)c(Nc3ccc4c(n3)N(COP(=O)(O)O)C(=O)C(C)(C)O4)n2)cc(OC)c1OC [Fostamatinib (R788)] has a cell viability of 4.92 ± 3.4%. Cc1ccc(NC(=O)c2ccc(CN3CCN(C)CC3)cc2)cc1Nc1nccc(-c2cccnc2)n1 [Imatinib Mesylate (STI571)] showed a cell viability of 75.2 ± 4.4%. Nc1[nH]cnc2ncnc1-2 [Adenine HCl] showed a cell viability of 108 ± 25%. O=C1CCC(N2C(=O)c3ccccc3C2=O)C(=O)N1 (stereo unspecified) [Thalidomide] gave a cell viability of 110 ± 6.2%. Cc1ccc(NC(=O)c2ccc(CN3CCN(C)CC3)cc2)cc1Nc1nccc(-c2cccnc2)n1 [Imatinib (STI571)] showed a cell viability of 92.3 ± 6.7%. Cc1ccc(-c2cc(C(F)(F)F)nn2-c2ccc(S(N)(=O)=O)cc2)cc1 [Celecoxib] gave a cell viability of 99.99 ± 0.53%. COc1cc2c(Oc3ccc(NC(=O)C4(C(=O)Nc5ccc(F)cc5)CC4)cc3F)ccnc2cc1OCCCN1CCOCC1 was tested, and the cell viability was 2.42 ± 1%. Cc1nc(Nc2ncc(C(=O)Nc3c(C)cccc3Cl)s2)cc(N2CCN(CCO)CC2)n1 [Dasatinib] showed a cell viability of 26.3 ± 4.4%. CN1CCN(CCOc2cc(OC3CCOCC3)c3c(Nc4c(Cl)ccc5c4OCO5)ncnc3c2)CC1 [Saracatinib (AZD0530)] gave a cell viability of 49.7 ± 2%. CS(=O)(=O)CCNCc1ccc(-c2ccc3ncnc(Nc4ccc(OCc5cccc(F)c5)c(Cl)c4)c3c2)o1 showed a cell viability of 51.2 ± 7.9%. With O=C(O)C(=O)O.[NH-][C@@H]1CCCC[C@H]1[NH-].[Pt+2] [Oxaliplatin] the cell viability was 103 ± 15%. C#Cc1cccc(Nc2ncnc3cc(OCCOC)c(OCCOC)cc23)c1 [Erlotinib] was tested, and the cell viability was 66.7 ± 5.8%. Work on CCCCCOC(=O)Nc1nc(=O)n([C@@H]2O[C@H](C)[C@@H](O)[C@H]2O)cc1F [Capecitabine] yielded a cell viability of 98.9 ± 16%. N#CC[C@H](C1CCCC1)n1cc(-c2ncnc3[nH]ccc23)cn1 was tested, and the cell viability was 83.6 ± 8.2%. In the case of COc1cc2c(cc1O)CCN[C@]21CS[C@@H]2c3c(OC(C)=O)c(C)c4c(c3[C@H](COC1=O)N1[C@@H]2[C@H]2c3c(cc(C)c(OC)c3O)C[C@@H]([C@@H]1O)N2C)OCO4 [Trabectedin], the cell viability is reported as -0.842 ± 0.95%. Nc1nc(CC(=O)Nc2ccc(CCNC[C@H](O)c3ccccc3)cc2)cs1 [Mirabegron] showed a cell viability of 101 ± 5.9%. Molecule CO[C@H]1C[C@@H]2CC[C@@H](C)[C@@](O)(O2)C(=O)C(=O)N2CCCC[C@H]2C(=O)O[C@H]([C@H](C)C[C@@H]2CC[C@@H](OC(=O)C(C)(CO)CO)[C@H](OC)C2)CC(=O)[C@H](C)/C=C(\C)[C@@H](O)[C@@H](OC)C(=O)[C@H](C)C[C@H](C)/C=C/C=C/C=C/1C has a cell viability of 155 ± 67%. N#Cc1ccc(C(c2ccc(C#N)cc2)n2cncn2)cc1 [Letrozole] was tested, and the cell viability was 129 ± 29%. Molecule COC(=O)N[C@H](C(=O)N[C@@H](Cc1ccccc1)[C@@H](O)CN(Cc1ccc(-c2ccccn2)cc1)NC(=O)[C@@H](NC(=O)OC)C(C)(C)C)C(C)(C)C [Atazanavir Sulfate] has a cell viability of 109 ± 1.1%. With Nc1nc(Cl)nc2c1ncn2[C@H]1C[C@H](O)[C@@H](CO)O1 [Cladribine] the cell viability was 97.8 ± 1.1%. In the case of O=C(c1ccc(OCCN2CCCCC2)cc1)c1c(-c2ccc(O)cc2)sc2cc(O)ccc12 [Raloxifene HCl], the cell viability is reported as 92.9 ± 5.5%. Molecule Cc1[nH]c(/C=C2\C(=O)Nc3ccccc32)c(C)c1CCC(=O)O [Orantinib (TSU-68, SU6668)] has a cell viability of 115 ± 2.1%. In the case of CC(=O)[C@]1(O)Cc2c(O)c3c(c(O)c2[C@@H](O[C@H]2C[C@H](N)[C@H](O)[C@H](C)O2)C1)C(=O)c1ccccc1C3=O [Idarubicin HCl], the cell viability is reported as 4.26 ± 0.73%. With CNC(=O)c1cc(Oc2ccc(NC(=O)Nc3ccc(Cl)c(C(F)(F)F)c3)cc2)ccn1 [Sorafenib] the cell viability was -8.05 ± 0.27%. Work on CC[C@]1(O)C[C@@H]2CN(CCc3c([nH]c4ccccc34)[C@@](C(=O)OC)(c3cc4c(cc3OC)N(C)[C@H]3[C@@](O)(C(=O)OC)[C@H](OC(C)=O)[C@]5(CC)C=CCN6CC[C@]43[C@@H]65)C2)C1 [Vinblastine sulfate] yielded a cell viability of 43.6 ± 2.9%. Work on Nc1nnc(-c2cccc(Cl)c2Cl)c(N)n1 [Lamotrigine] yielded a cell viability of 102.9 ± 0.8%. CC[C@@H]1/C=C(\C)C[C@H](C)C[C@H](OC)[C@H]2O[C@@](O)(C(=O)C(=O)N3CCCC[C@H]3C(=O)O[C@H](/C(C)=C/[C@@H]3CC[C@H](Cl)[C@H](OC)C3)[C@H](C)[C@@H](O)CC1=O)[C@H](C)C[C@@H]2OC [Pimecrolimus] gave a cell viability of 78.1 ± 5.1%. Molecule C=C1c2cccc(O)c2C(O)=C2C(=O)[C@]3(O)C(O)=C(C(N)=O)C(=O)[C@@H](N(C)C)[C@@H]3[C@@H](O)[C@H]12 [Methacycline HCl] has a cell viability of 108.4 ± 0.2%. Molecule CC1=C(/C=C/C(C)=C/C=C/C(C)=C/C(=O)O)C(C)(C)CCC1 [Tretinoin] has a cell viability of 129 ± 16%. O=C(CCCCCCC(=O)Nc1ccccc1)NO [Vorinostat (SAHA, MK0683)] was tested, and the cell viability was 27.7 ± 2.2%. In the case of C=CC(=O)Nc1cccc(Nc2nc(Nc3ccc(N4CCN(C(C)=O)CC4)cc3OC)ncc2C(F)(F)F)c1 [Rociletinib (CO-1686, AVL-301)], the cell viability is reported as 57.8 ± 3.1%. Molecule COc1ccc(C2=N[C@@H](c3ccc(Cl)cc3)[C@@H](c3ccc(Cl)cc3)N2C(=O)N2CCNC(=O)C2)c(OC(C)C)c1 [Nutlin-3] has a cell viability of 74.1 ± 4.9%. Molecule CCCCC1C(=O)N(c2ccccc2)N(c2ccccc2)C1=O [Phenylbutazone] has a cell viability of 119 ± 5.4%. CNC(=O)c1cc(Oc2ccc(NC(=O)Nc3ccc(Cl)c(C(F)(F)F)c3)cc2)ccn1 [Sorafenib Tosylate] gave a cell viability of 148 ± 14%. Cc1ccc(NC(=O)c2ccc(CN3CC[C@H](N(C)C)C3)c(C(F)(F)F)c2)cc1Nc1nccc(-c2cncnc2)n1 [Bafetinib (INNO-406)] showed a cell viability of 72.1 ± 3.7%. CCC[C@@H]1C[C@@H](C(=O)N[C@@H]([C@H]2O[C@H](SC)[C@H](O)[C@@H](O)[C@H]2O)[C@@H](C)O)N(C)C1 [Lincomycin HCl] was tested, and the cell viability was 74.4 ± 15%.
